# Source: PubChem BioAssay (Broad Institute)
# INS-1E GSIS act: primary screen for activators of insulin secretion dependent on glucose, INS-1E cells, GLuc reporter luminescence. hit rate 0.61% among 370,000. activation, % at 16.6 µM. INS-1E GLuc reporter insulin secretion, 2-3 h;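 active = lowest replicate activation of at least 40%, so every replicate reaches that level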;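 note: 0% = median of neutral control wells and 100% = median of IBMX positive control wells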
# miR122 inh: blocks miR-122 activity in Huh7 sensor cells | activation (reporter increase), % at 12.5 µM | hit rate 0.3% among 340,000 | Huh7 miR-122 Renilla luciferase sensor, 48 h; neutral wells = 0, positive control = 100;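 active = mean replicate activation score at least 90 and every replicate individually at or above 90; inconclusive = only one of the two criteria met; inactive = neither criterion met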;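 note: higher luciferase means less miR-122 activity so hits act as miR-122 inhibitors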
# PAX8 reporter: lowers PAX8-driven luciferase in RMG-I cells; RMG-I TPO-luciferase reporter, SteadyGlo, 24 h; inhibition, % at 12.6 µM; hit rate 1.2% among 360,000; AID 652154;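 active = mean replicate inhibition at least 60% with every replicate also reaching 60%; inconclusive = only one of the two criteria is met; inactive = mean below 60% and not all replicates reaching 60%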;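 note: luciferase light reporting Pax8 driven TPO promoter activity; plate controls were median of neutral control wells for no effect and mitoxantrone controls for full effect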
# C2C12 statin: suppressors of simvastatin-induced myotoxicity in C2C12 myotubes; hit rate 0.78% among 330,000; rescue of ATP level, % at 7.49 µM; ATP luminescence, 48 h; scaled: DMSO 0, geranylgeraniol control 100; AID 602340;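 active = mean ATP rescue above about 67%, or every replicate alone reaching that limit, limit read from the data, passing the limit was not always enough; inconclusive = no clear call, values can overlap the other calls; inactive = mean under the limit and some replicate under it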;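 note: myotubes were challenged with 10 µM simvastatin during compound exposure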
# HIV Env fusion: HIV envelope-mediated fusion inhibition. hit rate 1.1% among 360,000. AID 651610. HeLa-JRFL Env/CEM21 cell fusion, luciferase. inhibition, % at 12.3 µM;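 active = mean replicate inhibition score of at least 50 and every replicate individually at or above 50; inconclusive = only one of the two criteria met; inactive = mean below 50 and not all replicates reaching 50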;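 note: 0% = plate neutral controls and 100% = maraviroc near 300 nM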
# EWS-Fli inh: blocks EWS/Fli oncoprotein-driven transcription; A673 NR0B1-luciferase reporter, viability-normalised; inhibition, % at 12.6 µM; hit rate 0.67% among 350,000; AID 651661;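 active = mean inhibition of at least 50% after viability correction, with every replicate also passing that limit; inconclusive = mean reaches 50% but only one of two replicates passes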;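 note: firefly luciferase signal divided by Alamar Blue viability fluorescence both relative to DMSO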
# * marks the source's active call; other numbers are inactive results; u = inconclusive; x = no result given; [ ] = remark or other dose. Most compounds without a hit are left out; they make up all but 3.1% or so of the library.
SMILES,INS-1E GSIS act,miR122 inh,PAX8 reporter,C2C12 statin,HIV Env fusion,EWS-Fli inh
COc1ccc2c3c(n(C)c2c1)[C@H](CO)N(C(=O)Nc1ccc(F)cc1)CC31CCN(C)CC1,-16.3,x,x,x,x,10.9
O=C(NCC(c1ccco1)N1CCc2ccccc21)C(=O)Nc1ccc(F)cc1F (configuration not stated),31.3,x,30.1,-7.3,52.1,57.6*
O=C(NC1CC1)c1ccc2c(c1)C1C3CCC(C3)C1C(c1ccccc1)N2 (configuration not stated),-19.6,x,115.3*,x,x,-2.7
COc1ccc(NC(=O)C(Cl)=C(Cl)Cl)cn1,-2.7,3.0,52.4,x,0.8,8.1
C[C@@H]1CCCCO[C@H](CN(C)C(=O)C2CCCCC2)[C@H](C)CN([C@@H](C)CO)C(=O)c2cc(NC(=O)Nc3ccc(C(F)(F)F)cc3)ccc2O1,7.8,-4.0[16.7 µM],x,x,2.8[16.7 µM],-9.2
CCc1cc2c(=O)c(-c3nc4ccccc4n3C)c(C)oc2c(CN2CCN(CCO)CC2)c1O,13.2,-5.1,x,23.5,x,0.2
CCC[C@@H](CN1CCC[C@H]1CN1C(N)=NC[C@H]1C(C)C)N1C[C@@H]([C@H](C)CC)N(CCCC2CCCC2)C1=N,x,-0.8,11.9,7.0,-22.5,5.0
CCN(CC)C(=O)CSc1nnc([C@H](CCSC)NC(=O)OC(C)(C)C)o1,x,-9.1,x,143.2*,x,x
CC(=O)Nc1ccc(-c2ccnc3c2CC(C(=O)NCc2cccc(Cl)c2)O3)cc1 (configuration not stated),x,6.1,x,-19.3,-120.9,69.6*
CCOc1ccc2ccccc2c1/C=N/n1cncn1,-1.4,-2.4,-15.2,-7.2,-101.1,x
CCOc1cc(N2CCOCC2)c(OCC)cc1NC(=O)CN1C(=O)NC2(CCCCCCC2)C1=O,3.5,4.7,12.0,-6.0,-11.1,17.1
COC(=O)c1c(NC(C)=O)sc(Cc2ccccc2)c1C,x,153.4*,2.3,10.5,14.7,x
O=C(OCc1ccc(Br)cc1)c1cc([N+](=O)[O-])ccc1N1CCOCC1,x,14.4,21.4,-22.2,-75.2,62.3*
Nc1nc(Sc2ccc([N+](=O)[O-])c3nonc23)c2[nH]cnc2n1,x,-0.1,96.5*,x,-140.6,27.5
O=C1C=C(N2CCOCC2)c2ccccc2C1=O,-15.2,x,74.1*,-73.5,65.0*,48.9
Cc1ccc(NC(=O)C2CC(=O)N/C(=N/N=C/c3ccco3)S2)cc1 (configuration not stated),34.3,x,-8.6,x,3.1,x
C[C@H]1CN([C@@H](C)CO)C(=O)c2cc(NS(=O)(=O)c3ccccc3)ccc2O[C@H]1CN(C)C(=O)Nc1ccc(F)cc1,-3.2,-4.4[16.7 µM],3.8,34.0,-14.4[16.7 µM],x
O=C(O)c1ccc(C(=O)c2ccc3c(c2)C(=O)N(Cc2ccco2)C3=O)cc1,16.4,-5.1,x,110.1*,x,x
CC[n+]1c(/C=C/N(C)c2ccccc2)oc2ccc(F)cc21,-2.5,335.5*,35.5,x,17.6,x
COCC(=O)Nc1ccc2c(c1)C(=O)N(C)C[C@@H](OC)[C@@H](C)CN(C)[C@H](C)CO2,2.4,x,-7.2,0.8,59.7*[16.7 µM],2.6
COc1ccc(C2/C(=C(/O)c3ccccc3)C(=O)C(=O)N2CCO)cc1 (configuration not stated),x,-1.6,x,87.2*,x,x
COc1ccc(Nc2nc(OC)nc(N3CCOCC3)n2)cc1,10.9,-0.8,-1.9,-18.2,-10.6,-8.9
O=C(O)C[C@H]1CC[C@@H]2[C@H](COC[C@@H](O)CN2S(=O)(=O)c2ccc(F)cc2)O1,7.9,0.1[16.7 µM],x,-11.5,x,x
Cc1noc(C)c1NC(=O)N[C@H]1CC[C@H](CCNC(=O)C2CCOCC2)O[C@H]1CO,24.9,4.1[16.7 µM],-1.7,-1.5,-3.0[16.7 µM],1.5
C[C@H](CO)N1C[C@H](C)[C@@H](CN(C)S(C)(=O)=O)Oc2ccc(NC(=O)NC3CCCCC3)cc2CC1=O,-5.4,-6.5[16.7 µM],-1.1,7.1,x,-2.2
SMILES,INS-1E GSIS act,miR122 inh,PAX8 reporter,C2C12 statin,HIV Env fusion,EWS-Fli inh
CCN(CC(O)c1cccc(O)c1)C(=O)C12CC3CC(CC(C3)C1)C2 (configuration not stated),-30.3,-2.7,-0.9,9.7,74.1*,7.1
O=C(C[C@@H]1CC[C@H](NS(=O)(=O)c2ccccc2)[C@@H](CO)O1)N1CCN(c2ccccc2)CC1,2.5,x,5.5,x,x,-11.6
CCCCCCCCNC(=O)c1cnccn1,18.8,-1.4,97.6*,x,x,-9.1
O=C(Nc1ccc(Cl)c([N+](=O)[O-])c1)C(NCCCO)c1ccccc1 (configuration not stated),-6.3,226.4*,-14.7,x,-1.6,x
CCOc1ccc(Nc2nc(N)c3ccccc3n2)cc1,11.3,x,41.6,-154.7,-35.6,68.6*
CCC(=O)N1C[C@H](C)[C@H](OC)CN(C)C(=O)c2cc(NC(=O)c3ccccc3)ccc2OC[C@@H]1C,-2.6,13.6[16.7 µM],x,6.9,x,-9.8
Cc1noc(C)c1NC(=O)Nc1cccc2c1O[C@H](CN(C)S(=O)(=O)c1ccccc1)[C@H](C)CN([C@@H](C)CO)C2=O,-4.3,-6.8[16.7 µM],-8.0,7.2,7.1[16.7 µM],0.5
COc1cccc(OC)c1C(=O)OCC(=O)NCCCc1ccccc1,-5.2,3.8,3.0,5.2,1.1,-6.6
Cc1cccc2c1CC(C)(C)N/C2=C\C(N)=O,7.7,1.2,-0.9,-9.7,-11.9,x
CN1CCCCN2[C@H](CO)[C@@H](c3ccc(C#Cc4ccccc4F)cc3)[C@H]2C1,0.7,1.9[16.7 µM],-109.5,24.3,x,-40.3
COc1ccc2c(C)nc(Nc3nc(-c4ccccc4)cc(=O)[nH]3)nc2c1,4.2,-4.5,95.2*,-25.7,-28.9,32.9
COc1ccc(C(C(=O)NC2CCCCC2)N(Cc2cccs2)C(=O)Cc2c[nH]c3ccccc23)cc1 (configuration not stated),x,65.2,51.7,28.5,u,x
O=C(C[C@@H]1CC[C@@H](NC(=O)CC2CC2)[C@H](CO)O1)NCc1ccc(Cl)cc1,21.7,x,-34.7,4.9,26.5[16.7 µM],0.1
COc1ccc2c3c(n(C)c2c1)[C@H](CO)N(C(=O)Nc1ccc(F)cc1)CC31CN(C(=O)c2ccccc2F)C1,-12.1,x,x,x,x,0.8
